Data taken from ChEMBL document CHEMBL3988442, “University of Dundee, Small-Polar-MMV Screening Library” (2021).
Among all 38,000 compounds or so, about 1,200 (3.2%) showed an effect of 50% or more. The median lay at about -58%. The sample as a whole holds a higher share of strong results than the screen did.

These molecules were tested on Plasmodium falciparum (assay: Calibr Malaria Delayed Death Assay SOP). Conditions: concentration 4.99e-06 (unit not given; other assays of the set use mol/L).
Assay type: functional, organism-based
Parameters: scale not given: in the data most compounds retested in dose-response had high values

| SMILES | Percent Effect [%] |
| --- | --- |
| Cc1cc(N2CCCC2)nc(N(C)CCO)c1C#N | -125.9 |
| O=c1c(CN2CCSCC2)coc(O)c1CN1CCCC1 | -11.49 |
| CCOCC1CN(CC2CC2)Cc2nn(C)cc21.O=C(O)C(F)(F)F (stereo unspecified) | -95.19 |
| CC(C)(C)c1cnc(CN2CCC(CO)CC2)o1 | -57.31 |
| Cc1ccc(CNC(=O)c2cc(C)n(C)n2)o1 | -43.25 |
| CC(=O)N1CCN2C[C@H](CO)[C@@H](c3ccccc3)[C@H]2C1 | -67.98 |
| Cc1ccc(CN(C)C(=O)CCn2c(=O)n(C)c3ccccc32)o1 | -119.3 |
| Cc1c(CNC2CCN(c3ccccc3OC(F)F)C2)cnn1C (stereo unspecified) | 69.48 |
| COc1cccc(CNC(C)Cn2cccn2)c1OC.Cl (stereo unspecified) | -25.91 |
| CO[C@H]1CN(CC2CCOCC2)[C@@H]2CCCO[C@H]12.O=C(O)C(F)(F)F | -55.37 |
| Cc1cc(C)n(CC(C)NCCn2nc(C)c(Cl)c2C)n1 (stereo unspecified) | -54.04 |
| c1ccc2c3c([nH]c2c1)CN(Cc1cc2n(n1)CCNC2)CC3 | 44.64 |
| Cc1ccc(C(=O)Nc2nnc(C(C)C)s2)c(-n2cnnn2)c1C | -117.2 |
| Cc1cccc(CNC(CN2CCN(C)CC2)c2ccccc2)c1 (stereo unspecified) | 83.13 |
| Cc1cscc1-c1nc(C2CCOC2)no1 (stereo unspecified) | -27.07 |
| CCC1(CNCc2ncc[nH]2)CCCC1 | 66.04 |
| O=C(O)C(F)(F)F.O=C(O)C(F)(F)F.O=C(O)C(F)(F)F.O=C(O)C(F)(F)F.c1cc(CN2C[C@@H]3OCCN(CCN4CCCC4)[C@@H]3C2)ccn1 | -114.9 |
| Cc1cccc(C(=O)NCC2CCS(=O)(=O)C2)n1 (stereo unspecified) | -33.59 |
| O=C1NCCCCC1Sc1ccc(F)cc1F (stereo unspecified) | -40.24 |

| SMILES | Percent Effect [%] |
| --- | --- |
| Fc1cccnc1Oc1cc(F)c(CN2CCCC2)c(F)c1 | 13.36 |
| CN(Cc1ccco1)[C@@H]1CN(Cc2ccccn2)C[C@@H]2CCCO[C@@H]21.O=C(O)C(F)(F)F.O=C(O)C(F)(F)F.O=C(O)C(F)(F)F | 29.58 |
| Cn1c(CN2CCOCC2)cc(=O)c(O)c1CN1CCCCC1 | -218.7 |
| COC(=O)CCC(=O)N1CCC2(CN(Cc3ccccc3)C2)C1 | -61.64 |
| CC(C)NC(=O)C1CCN(C(C)C(=O)N2CCc3sccc3C2)CC1 (stereo unspecified) | -19.38 |
| O=C(c1ccnn1-c1ccc2ccccn12)N1CCOCC1 | -129.8 |
| COCC(=O)N1C[C@@H](OCc2cccnc2)[C@H]2OCCC[C@@H]21.O=C(O)C(F)(F)F | 7.671 |
| CCc1nc2n(n1)CC(NCc1noc(-c3ccc(C)cc3)n1)CC2 (stereo unspecified) | -102.8 |
| CC(O)CN1CCC(CNCc2ccc(S(C)(=O)=O)cc2)CC1 (stereo unspecified) | -36.2 |
| CC1c2ncc(COc3cccnc3)n2CCN1C(=O)C1=CCCCC1.O=C(O)C(F)(F)F (stereo unspecified) | -13.51 |
| CN1CCN(Cc2c(-c3ccco3)[nH]c3ncccc23)CC1 | -17.66 |
| CCS(=O)(=O)N1CCc2ccc(NC(=O)Nc3cccc(C)c3)cc21 | -42.73 |
| Cc1[nH]c(=O)[nH]c(=O)c1CN1CCCC(CCc2ccc(F)cc2F)C1 (stereo unspecified) | 49.97 |
| CN(Cc1ccccc1)c1ncccc1CNC1CCSCC1 | 25.77 |
| CN(Cc1cccc(F)c1)C(=O)CS(=O)(=O)Cc1c(Cl)cccc1Cl | 82.58 |
| Cc1nccn1-c1ccc(C(C)NCc2ncc[nH]2)cc1 (stereo unspecified) | -35.75 |
| Cc1nn(C)c(C)c1CCC(=O)OCC(=O)N1CCc2sccc2C1 | -33.28 |
| CCc1cnc(N)nc1NC(C)c1cnn(C)c1 (stereo unspecified) | -61.87 |
| COc1ccc(Oc2nccc3occc23)cc1CN1CCCC1 | 59.92 |

| SMILES | Percent Effect [%] |
| --- | --- |
| O=C(Cc1c[nH]c2ncccc12)NCC(O)c1ccsc1 (stereo unspecified) | -112.4 |
| Fc1ccc(CC2CCN(Cc3nccs3)CC2)cc1 | 0.00383 |
| COc1cc(CNCC(O)c2ccc(C)cc2)cc2c1OCCO2.Cl (stereo unspecified) | 46.91 |
| Cn1nc(CN2CCCCC(N)C2)c2c(Cl)cccc21 (stereo unspecified) | 65.71 |
| Cc1nc(N2CCN(C)CC2)ncc1C(=O)N1CCCCCC1 | -28.58 |
| COc1ccc(C)nc1NC(=O)CCc1c(C)nn(C)c1C | -87.92 |
| CC(=O)N1CCO[C@@H]2CN(Cc3cccc(Cl)c3)C[C@@H]2C1.O=C(O)C(F)(F)F | -40.86 |
| Cc1ccoc1C(=O)N1Cc2c(CN3CCCCC3)nn(C)c2C1.O=CO | -35.59 |
| Cc1nc(CO[C@@H]2CC[C@H]3[C@H]2OCCN3Cc2cccnc2)cs1.O=C(O)C(F)(F)F.O=C(O)C(F)(F)F.O=C(O)C(F)(F)F | -25.46 |
| CCOc1ccc2nc(CN3CCOC(CN)C3)ccc2c1 (stereo unspecified) | -11.41 |
| CC(C)c1nn(C)c(N(C)C)c1CNCc1cccc2c1OCO2 | 16.39 |
| CN(C)[C@H]1COC[C@@H]2CN(Cc3ccc4c(c3)OCO4)C[C@@H]21.O=C(O)C(F)(F)F.O=C(O)C(F)(F)F | 25.51 |
| Cc1csc(NC(=O)[C@@H]2C[C@H]3[C@H](CCN3S(C)(=O)=O)O2)n1 | -110.3 |
| CC1CC(NS(=O)(=O)c2ccc(C(F)(F)F)nc2)C1 (stereo unspecified) | -159.1 |
| Cc1cc(C[C@@H]2CCC[C@H]2NCc2c[nH]nc2-c2ccccc2)on1.O=C(O)CC(O)(CC(=O)O)C(=O)O | 55.35 |
| CN(C)CC1(O)CCCN(c2noc(-c3ccccc3)n2)CC1 (stereo unspecified) | -4.701 |
| O=C(NCc1cnn2cccnc12)c1cccc(CC2CCNCC2)c1 | 65.91 |
| COc1ccc(C(CC(=O)O)NC(=O)CCc2cccs2)cc1OC (stereo unspecified) | -100.1 |
